PubChem BioAssay AID493216 (National Center for Advancing Translational Sciences (NCATS), 2011)
Active and inactive are the calls of the source. Calls follow the shape of the full dose curve.

Biological target: Polyunsaturated fatty acid lipoxygenase ALOX12 (Homo sapiens) (UniProt P18054)
Test: Inhibitors of 12-hLO (12-human lipoxygenase): Cuvette-Based Hit Assay for Validation of Followup Compounds
Details: purified 12-hLO, cuvette absorbance 234 nm
Procedure: The enzyme activity of 12-hLO was determined by a direct measurement of product formation by monitoring the absorbance at 234 nm in a 2 mL cuvette. IC50 values of inhibitors were obtained by measuring the enzymatic rate at a variety of concentrations (Carroll et al, Segraves et al). This assay was used to validate actives or inconclusive putative inhibitors identified in the primary screen (see related BioAssay AIDs). Assay Provider: Holman, T.R., University of California, Santa Cruz Screening Center PI: Austin, Christopher P. Screening Center: NIH Chemical Genomics Center
For control experiments, 2 mL of substrate buffer (10 uM arachidonic acid / 25 mM HEPES / 0.01% (v/v) Triton X-100, pH 8.0) was aliquoted in a cuvette with a magnetic stir bar. After equilibrium was ensured, an aliquot of inhibitor solvent was added (DMSO), and equilibrium was once again assured. The reaction was started by adding enzyme to the cuvette and the reaction was followed until completed. The inhibition experiments were performed as above, except the actual inhibitory compound was added instead of vehicle. To achieve an IC50, typically 5 concentrations of the inhibitor were studied. If the inhibitor concentration was constant, then five different reaction volumes were used. Step \ Parameter \ Value \ Description 1; UV-Vis; 234 nm; Equilibration 2; Reagent; 2 mL; Substrate buffer 3; UV-Vis; 234 nm; Equilibration 4; Reagent; varies; Compound 5; UV-Vis; 234 nm; Equilibration 6; Reagent; 50-200 nM; Enzyme 12-hLO 7; UV-Vis; 234 nm; Enzymatic reaction Step \ Notes 1; Blank cuvette to air. 2; 10 uM AA, 25 mM HEPES, 0.01% Triton X-100, pH 8. 3; No change in absorbance ensured. 4; Compound vehicle or compound in various concentrations depending on potency. 5; No change in absorbance ensured. 6; Enzyme concentration to achieve reaction rate between 0.02 and 0.04 AU/s. 7; Enzymatic reaction visualized until completion.

Chain of Polyunsaturated fatty acid lipoxygenase ALOX12 (Homo sapiens) (P18054 whole entry, looked up): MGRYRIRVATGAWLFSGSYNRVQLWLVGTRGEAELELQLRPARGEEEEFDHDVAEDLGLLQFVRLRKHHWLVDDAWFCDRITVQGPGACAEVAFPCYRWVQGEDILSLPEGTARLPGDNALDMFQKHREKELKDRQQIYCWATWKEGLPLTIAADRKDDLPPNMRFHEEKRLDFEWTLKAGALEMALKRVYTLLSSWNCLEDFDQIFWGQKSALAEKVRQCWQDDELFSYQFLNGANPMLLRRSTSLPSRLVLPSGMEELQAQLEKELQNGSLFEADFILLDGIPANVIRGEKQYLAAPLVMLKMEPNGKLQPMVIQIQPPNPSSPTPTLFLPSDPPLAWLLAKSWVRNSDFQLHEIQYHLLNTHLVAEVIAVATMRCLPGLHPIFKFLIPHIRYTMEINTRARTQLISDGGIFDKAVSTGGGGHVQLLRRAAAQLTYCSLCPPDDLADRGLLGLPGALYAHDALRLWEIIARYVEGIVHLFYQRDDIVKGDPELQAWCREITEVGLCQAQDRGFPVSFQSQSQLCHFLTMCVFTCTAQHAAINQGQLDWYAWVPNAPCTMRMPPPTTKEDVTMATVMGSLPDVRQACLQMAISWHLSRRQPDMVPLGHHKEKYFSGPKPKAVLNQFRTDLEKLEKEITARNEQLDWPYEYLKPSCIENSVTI

Potency, active:
Cc1ccc(S(=O)(=O)Nc2nc(C)c(NC(=O)Nc3ccc(Cl)cc3Cl)s2)cc1 2.35 µM, c1ccc(-c2nc(NCc3cccnc3)c3oc4ccccc4c3n2)cc1 14 µM, O=C(Nc1nnc(C2=COCCO2)o1)c1ccc(Cl)cc1 7.14 µM, COc1cc(CNc2ccc(N3CCCC3)cc2)ccc1OCc1ccccc1 25 µM, Cc1ccc(C(=O)Nc2nnc(-c3ccco3)o2)cc1 6.52 µM, CC1=NN(c2ccc(Cl)cc2)C(=O)C1C(c1ccccc1O)c1c(C)[nH]n(-c2ccc(Cl)cc2)c1=O (stereo unspecified) 18.9 µM, N#CC1=C(N)Oc2n[nH]c(-c3cccs3)c2C1C1CCCCC1 (stereo unspecified) 7.69 µM, CCOc1ccc(-c2[nH]ncc2Oc2cccc(OC)c2)c(O)c1 28.1 µM, Oc1ccccc1-c1cc(-c2cccc(F)c2)n[nH]1 18.9 µM, CCCOC(=O)c1ccc(Oc2cn[nH]c2-c2ccc(OC)cc2O)cc1 26.8 µM, COc1ccc(NC2=NCC(Cc3ccc(Br)cc3)S2)cc1 (stereo unspecified) 36.6 µM
